Assay outcomes: PubChem, Broad Institute
HSF1 activator = HSF-1 activators, primary screen, NIH3T3-HGL cells, MG132 stress, luminescence, single point | NIH3T3-HGL HSF-1 luciferase reporter, 8 h; 100% = twice DMSO control signal | activation, % at 9 µM | 300,000 compounds, 1.7% hits | AID 504408, 2011;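 active = mean replicate activation of at least 50% with a set share of replicates each reaching 50%; inconclusive = only one of those two conditions met; inactive = mean below 50% and too few replicates reaching it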;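 also: 0% = median of the neutral control wells and 100% = twice that signal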
MITF TRPM1 HTS = activators of MITF-driven TRPM1 promoter reporter, primary screen, cell-based, SK-MEL-5, luciferase, single point. SK-MEL-5 TRPM1-promoter luciferase, 24 h; % of positive control, neutral wells = 0. AID 588334, 2011. activation, % at 12.5 µM. 300,000 compounds, 0.75% hits;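 active = mean activation of at least 80% with every replicate also reaching 80%; inconclusive = mean reaches 80% but some replicate falls short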;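 also: 0% = neutral control wells and 100% = parthenolide positive control wells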
esBAF inh = Bmi1 luciferase reporter increase in mESCs, primary screen, esBAF inhibitor project, mouse ES cells, Bmi1 luciferase knock-in, single point | 24 h; 100% = twice the neutral-well signal | reporter increase, % at 12.5 µM | 350,000 compounds, 2% hits | AID 602393, 2012; in the data active = activation above about 40%; inconclusive = no clear call, values can overlap the other calls;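 also: 0% = median of the plate's neutral control wells and 100% = double that signal; a rise in the Bmi1 reporter signal indicates esBAF inhibition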
Wnt act = Wnt/beta-catenin pathway activators, primary screen, cell-based, plate reader, single point; Wnt/beta-catenin reporter cell assay, activator; activation, % at 9.35 µM; 300,000 compounds, 1.2% hits; AID 743398, 2014; in the data active = activation above about 30%, passing the limit was not always enough; inconclusive = no clear call, values can overlap the other calls;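 also: 0% = neutral control wells and 100% = positive control wells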
HSF1 inhib = HSF1 inhibitors in luciferase reporter cells, primary screen, cell-based, NIH3T3, luminescence | NIH3T3-HGL HSE-luciferase, MG132-induced, luminescence 8 h; stronger effect = lower value | activity change, negative = inhibition, % at 7.5 µM (by protocol) | 300,000 compounds, 0.77% hits | AID 2098, 2009;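 active = more than half of replicate wells show activity change below -50%, luminescence cut by over half; inconclusive = some wells, but at most half, below -50%; inactive = no replicate well below -50%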;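 also: luciferase reports HSF-1 transcriptional activity via heat shock element; 0% = median of DMSO wells and -100% = zero luminescence signal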
Active calls of the source: *; ? = inconclusive; · = no result given. The list is not random: actives were taken first. Their share in the collection is about 3.8%.

SMILES	HSF1 activator	MITF TRPM1 HTS	esBAF inh	Wnt act	HSF1 inhib
C[C@H]1CN([C@@H](C)CO)C(=O)Cc2cc(NS(=O)(=O)c3cn(C)cn3)ccc2O[C@@H]1CN(C)CC1CC1	·	·	-6	·	·
O=C(CNS(=O)(=O)c1cccc(Cl)c1)Nc1ccc(-c2nc3ccccc3s2)cc1	3	51	·	?	7
C[C@H](CO)N1C[C@H](C)[C@@H](CN(C)Cc2ccc(C(F)(F)F)cc2)Oc2ccc(NS(C)(=O)=O)cc2C1=O	·	·	-9	·	·
O=C(C1CCC1)N1CCN(c2ccc(C(F)(F)F)cc2[N+](=O)[O-])CC1	2	13	11	-2	2
CCCC#Cc1cnc2c(c1)C(=O)N([C@@H](C)CO)C[C@@H](C)[C@H](CN(C)C(=O)Nc1ccc(OC)cc1)O2	·	·	6	·	·
CCN(CC)CCn1c2ccccc2c2nc3ccc([N+](=O)[O-])cc3cc21	121*	·	·	15	89
C[C@@H]1CN([C@@H](C)CO)C(=O)c2ccccc2-c2ccccc2CO[C@@H]1CN(C)C(=O)[C@H](C)c1ccccc1	·	·	8	·	·
O=C(c1ccc(C(=O)N2CCOCC2)s1)N1CCOCC1	-6	14	4	0	3
C[C@@H]1CN([C@H](C)CO)C(=O)c2cc(NC(=O)Nc3ccccc3)ccc2O[C@H]1CN(C)Cc1ccc(-c2ccccc2)cc1	·	·	8	·	·
CCN(C(=O)c1cc2c(=O)n3ccccc3nc2s1)C1CCCCC1	15	36	58*	10	5
CCOC(=O)Cc1csc(NC(=O)c2ccc3ncsc3c2)n1	1	2	52*	22	-3
COc1cccc(-n2cnnn2)c1	-18	·	12	·	8
Cc1ccc2nc(-c3ccc(F)cc3)c(Cc3cccc(Cl)c3)n2c1	·	·	48*	24	·
Clc1ccc(-c2nc(C3CCCCC3)no2)cc1	46	91*	76*	71*	28
CCc1noc(C)c1C(=O)NNC(=O)c1ccccc1	·	0	-9	-6	·
c1ccc(Nc2nc(-c3ccccn3)cs2)cc1	41	6	25	40*	23
CN1C(=O)c2cc(NC(=O)Nc3ccc(Cl)cc3)ccc2OC[C@@H]2O[C@@H](CC(=O)O)CC[C@H]21	·	·	3	·	·
Cc1ccc2nc(NC(=O)C3CC3C)sc2c1 (stereo not given)	38	49	72*	28	9
CCS(=O)(=O)c1ncc(Cl)c(C(=O)Nc2ccc(S(=O)(=O)N3CCCC(C)C3)cc2)n1 (stereo not given)	-80	-103	-95	-17	-79*
Cc1ccc2oc(=O)n(CCCOc3ccccc3)c2c1	59*	·	37	42*	34
COc1cccc(C=O)c1OCCCOc1cccc2cccnc12	53*	·	?	5	43
Cn1cnnc1Sc1nc2ccccc2nc1NS(=O)(=O)c1ccccc1	19	6	-6	6	3
O=S(=O)(N[C@H]1CC[C@@H](CCn2cc(C3CC3)nn2)O[C@@H]1CO)c1ccc(Cl)cc1	·	·	2	·	·
CC(C)NC(=O)N(C)C[C@@H]1OCCCC[C@@H](C)Oc2ccc(NS(=O)(=O)c3ccccc3)cc2C(=O)N([C@@H](C)CO)C[C@@H]1C	·	·	-5	·	·
O=C(Nc1ccc(N2CCCCC2)c(Cl)c1)c1ccc2c(c1)OCCO2	-57	·	52*	14	-46
SMILES	HSF1 activator	MITF TRPM1 HTS	esBAF inh	Wnt act	HSF1 inhib
C[C@H]1CN([C@@H](C)CO)C(=O)Cc2cc(NC(=O)C3CC3)ccc2O[C@@H]1CN(C)Cc1ccccc1	·	·	3	·	·
Cc1cccc(NC(=O)c2cnn3ccccc23)c1C	21	?	42*	-1	20
CCOC(=O)c1cn[nH]c1NC(=S)Nc1ccc(OC)cc1	-63	·	·	23	-54*
CC1CCC(NC(=O)c2cc3c(s2)CCCC3)CC1 (stereo not given)	31	100*	?	?	20
Cc1cccc(C#Cc2ccccc2)n1	·	76	11	67*	·
CN(C(=O)CSc1nnc(-c2ccco2)o1)C1CCCCC1	·	48	41*	·	·
Cc1ccc([N+](=O)[O-])c(OCCN2CCCCCC2)c1	20	4	·	-7	-3
CO[C@H]1CN(C)C(=O)c2ccc(NC(C)=O)cc2OC[C@H](C)N(Cc2ccc(F)cc2)C[C@@H]1C	·	·	1	·	·
CS(=O)(=O)c1ncc(Cl)c(C(=O)Nc2ccc3ccccc3c2)n1	-92	-103	·	-9	-93*
Cn1c(-c2ccc(C(C)(C)C)cc2)n[nH]c1=S	-5	14	50*	·	9
CCCNC(=O)C[C@H]1CC[C@@H]2[C@@H](COc3ccc(NC(=O)Nc4ccccc4)cc3C(=O)N2C)O1	·	·	0	·	·
CC1(c2ccccc2)CC(c2ccccc2)=Nc2ccccc2N1 (stereo not given)	11	·	·	·	14
CC(=O)Nc1ccc(NC(=O)c2ccccc2Br)cc1	·	·	2	0	·
Brc1ccccc1-c1nc2c3ccccc3ncn2n1	·	48	49*	39*	·
Cc1cccc(CSc2cccc3cccnc23)c1	288*	·	38	·	232
COc1ccc(/C=C(\C#N)C(=O)Nc2ccccn2)cc1	75*	12	3	-3	24
CC(C)NC(=O)N(C)C[C@H]1Oc2c(NC(=O)C3CC3)cccc2C(=O)N([C@H](C)CO)C[C@H]1C	·	·	0	·	·
O=C(Nc1ccc2ccccc2c1)c1cnccn1	19	30	3	?	-3
COc1ccc(C(=O)/C=C/c2ccc(OCc3ccccc3)cc2)cc1CSCC(=O)O	55*	-5	-4	1	16
Clc1ccccc1NN=Cc1ccccn1	·	·	·	60*	·
CCn1c(O)c(N=NC(=O)c2cccs2)c2ccccc21	63*	34	·	4	19
O=C(C[C@@H]1CC[C@@H](NC(=O)NC2CCCCC2)[C@@H](CO)O1)NCc1ccc(F)cc1	·	·	-4	·	·
COc1ccc(CCNC(=O)c2ccc(N(C)S(=O)(=O)c3ccc(C)cc3)cc2)cc1	-69	-7	·	0	-55*
C/C(=N\Nc1cccc2cccnc12)c1ccccc1O	54*	3	·	12	30
Cc1noc(C)c1NC(=O)Nc1ccc2c(c1)C(=O)N([C@@H](C)CO)C[C@@H](C)[C@H](CN(C)S(=O)(=O)c1ccc(Cl)cc1)OCCCC[C@@H](C)O2	·	·	2	·	·
